Where “and” joins values, the source holds several entries; their conditions need not be identical. Identical values can stand only once. Results filed as inconclusive are left out. Entries that show only a call come without a potency. Calls of active or inactive are those of the source. Unless noted, the call rests on the fitted dose curve; in most records, active means well fitted curve in the direction sought with a large enough effect; inconclusive means small, poorly fitted or top-dose-only effect, or another doubt; inactive means no such curve, though single readings can be large; an effect the other way counts as inactive or inconclusive.
Tests used:
[1] = target: Thioredoxin reductase 1, cytoplasmic (Rattus norvegicus) (UniProt O89049); experiment: qHTS Assay for Substrates of Mammalian Selenoprotein Thioredoxin Reductase 1 (TrxR1) (AID 488772);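 further: series mostly up to about 57 µM; a drop in NADPH fluorescence below the no-compound background marks a TrxR1 substrate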
Summary of the method: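 In this dual-purpose format, potential substrates are identified from the first fluorescence read after selenite addition, not from the 8-minute delta. Rat enzyme is preincubated with NADPH and then with compound at ~22 deg C.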

[2] = target: Thioredoxin reductase 1, cytoplasmic (Rattus norvegicus) (UniProt O89049); experiment: qHTS Assay for Inhibitors of Mammalian Selenoprotein Thioredoxin Reductase 1 (TrxR1) (AID 488773); conditions: Potency: inhibition; further: nearly all actives have a fitted effect of over 40% in size; further: potency means the concentration at half of the fitted maximal effect
Summary of the method: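 Inhibition is scored from the loss of NADPH fluorescence between first and last reads of an 8-min kinetic run. Selenite (400 uM) was the substrate, added after 15 min compound preincubation at room temperature.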

[3] = target: M-phase phosphoprotein 8 (Homo sapiens) (UniProt Q99549); experiment: qHTS Validation Assay for Inhibitors for MPP8 Chromodomain Interactions with Methylated Histone Tails (AID 488949); further: nearly all actives have a fitted effect of over 55% in size; further: potency means the concentration at half of the fitted maximal effect
Summary of the method: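 MPP8 (50 nM) was preincubated with biotinylated H3(1-18)K9me3 peptide (50 nM) in PBS pH 7.4, 0.01% Tween-20 for 30 min at room temperature, then with compounds for 30 min; binding was detected by AlphaScreen.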

[4] = target: Methanococcus maripaludis chaperonin (MmCpn) (UniProt Q6LX38); experiment: High-Throughput Screening for Modulators of Cytosolic Chaperonin Activity: MmCpn Primary Screen (AID 488978);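 further: 50 nM MmCpn enzyme hydrolysing 30 µM ATP at 37 °C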
Summary of the method: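 MmCpn (50 nM final) was preincubated with compound 5 min at RT, then 30 uM ATP (final) was added and the reaction ran 10 min at 37C. ADP produced was detected by Transcreener HTRF (ex 320 nm; em 590/665 nm).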

[5] = target: Transient receptor potential cation channel subfamily V member 1 (Homo sapiens) (UniProt Q8NER1); experiment: HTS Assay for Compounds that Act as Enhancers of the Vanilloid Receptor 1 (AID 488979)
Summary of the method: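 TRPV1 cells loaded with Fluo-8 calcium dye; compound added and Ca2+ signal (ex 480/em 520 nm) followed 3 min, then capsaicin at EC20 added and read 2 more min to detect enhancement.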

[6] = target: Thyrotropin receptor (Homo sapiens) (UniProt P16473); experiment: qHTS Assay for Antagonists of the Thyroid Stimulating Hormone Receptor (AID 488980); further: series mostly up to about 58 µM
Summary of the method: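 HEK293 cells transfected with human TSHR, suspended in HEPES-buffered HBSS with 70 uM RO 20-1724, were treated with compounds plus TSH at EC80 (4 nM final). cAMP was measured by competitive HTRF (cryptate anti-cAMP antibody, cAMP-d2 acceptor).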

[7] = target: D(1A) dopamine receptor (Homo sapiens) (UniProt P21728); experiment: HTS Assay for Allosteric Agonists of the Human D1 Dopamine Receptor: Primary Screen for Agonists (AID 488981); further: potency means the concentration at half of the fitted maximal effect
Summary of the method: (§1)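 Tetracycline-induced HEK293 Trex D1 cells with forced coupling to calcium, loaded with no-wash calcium dye; kinetic fluorescence read 180 s after compound addition for agonism, then a further 180 s after an EC20 dopamine challenge for potentiation.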

[8] = target: D(1A) dopamine receptor (Homo sapiens) (UniProt P21728); experiment: HTS Assay for Allosteric Agonists of the Human D1 Dopamine Receptor: Primary Screen for Potentiators (AID 488982)
Summary of the method: as §1

[9] = Validation screen for small molecules that induce genotoxicity in human embryonic kidney (HEK293T) cells expressing luciferase-tagged ELG1 (AID 493106)
Summary of the method: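 Cells were dispensed at 2,000 per well, then 23 nL compound or DMSO was pinned in. After 16 hr at 37 °C and 5% CO2, ONE-Glo reagent was added. Luciferase activity was measured following 30 min at room temperature.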

[10] = target: ATPase family AAA domain-containing protein 5 (Homo sapiens) (UniProt Q96QE3); experiment: Validation screen for small molecules that inhibit ELG1-dependent DNA repair in human embryonic kidney (HEK293T) cells expressing luciferase-tagged ELG1 (AID 493107);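 further: cells co-treated with the DNA-damaging agent 5-fluorouridine alongside compound; series mostly up to about 46 µM; inhibitors lower the ELG1-luciferase luminescence signal; nearly all actives have a fitted effect of over 70% in size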
Summary of the method: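 Cells are dispensed in 1536-well format, then 5-fluorouridine and compound are pinned in. After a 16 hr incubation at 37 °C and 5% CO2, ONE-Glo is added and luciferase measured on a CCD imager.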

[11] = target: Thyrotropin-releasing hormone receptor (Homo sapiens) (UniProt P34981); experiment: qHTS for Small Molecule Agonists and Allosteric Enhancers of Human TRH Receptor: Validation Screen for Agonists (AID 493127;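 active means calcium activation more than 3 SD above the typical response in the agonist read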;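 further: intracellular calcium rise by fluo-8 fluorescence before TRH EC20 addition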); conditions: TRH receptor agonist cell assay; at 2 µM; stronger effect = higher value
Summary of the method: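 Compounds are added by online pintool to dye-loaded TRHR cells while fluorescence is recorded every second. A rise in calcium signal during the agonist read marks activation; a later 10 nM TRH addition (EC20) serves the separate enhancer mode.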

[12] = Nrf2 qHTS screen for inhibitors: Validation (AID 493153; active means well fitted inhibition curve with a large enough effect in the main read-out, with a control signal flat, not every such curve was filed as active); conditions: Potency: luciferase luminescence; viability change: measured here: cytotoxicity max response
Summary of the method: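 A549 ARE_Fluc, 5% FBS OPTI-MEM; cpd titration, 18-24 h, 37°C/5% CO2. Read 1: CellTiter-Fluor (Ex 405/Em 525), cytotox. Read 2: luciferase lum, Nrf2 activity.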

[13] = qHTS for Inhibitors of Cell Surface uPA Generation: Validation Assay (AID 493164);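 further: RAW 264.7 macrophage cells exposed to compound for 18 h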
Summary of the method: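 ATP-Lite luminescence read-out: ATP remains high when uPA activity-dependent LF translocation into the cytoplasm is blocked. RAW 264.7 cells, 18 h compound exposure at 37 C; 7-point titration, 2.45 nM to 38.3 uM final.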

[14] = target: Galactokinase (Homo sapiens) (UniProt P51570); experiment: qHTS Validation Assay for Inhibitors of Human Galactokinase (GALK) (AID 493189)
Summary of the method: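 GALK (5 nM) with 35 uM ATP and 100 uM galactose in HEPES pH8.0, MgCl2, NaCl, DTT, BSA; 1 h at room temperature. Residual ATP read by Kinase-Glo Plus luminescence after 10 min.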

[15] = Validation screen for small molecules that induce DNA re-replication in SW480 colon adenocarcinoma cells (AID 504364)
Summary of the method: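 Image-based qHTS: compounds were incubated with SW480 cells for 48 hr, nuclei stained with Hoechst, and per-nucleus fluorescence intensity scanned to flag cells with excess DNA content.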

[16] = target: Chromobox protein homolog 1 (Homo sapiens) (UniProt P83916); experiment: qHTS Validation Assay for Inhibitors of HP1-beta Chromodomain Interactions with Methylated Histone Tails (AID 488953); further: nearly all actives have a fitted effect of over 50% in size; further: potency means the concentration at half of the fitted maximal effect
Summary of the method: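 Disruption of preformed HP1-beta:H3K9me3 peptide complexes (both 50 nM, PBS pH 7.4 with 0.01% Tween-20) is measured by AlphaScreen after 30 min compound exposure at room temperature, using streptavidin donor and nickel chelate acceptor beads at 10 ug/mL final.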

[17] = target: D(1A) dopamine receptor (Homo sapiens) (UniProt P21728); experiment: HTS Assay for Allosteric Agonists of the Human D1 Dopamine Receptor: Primary Screen for Antagonists (AID 488983);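 further: calcium flux response to an EC80 dopamine challenge measured with no-wash dye; nearly all actives have a fitted effect of over 65% in size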; further: potency means the concentration at half of the fitted maximal effect
Summary of the method: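 Kinetic fluorescence at 1 cycle/sec tracked intracellular calcium in force-coupled, tetracycline-inducible HEK293 T-REx D1 cells. Loss of response to an EC80 dopamine dose, given 180 s after compound, marked antagonists.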

Chain of Thyrotropin-releasing hormone receptor (Homo sapiens) (P34981 whole entry, looked up): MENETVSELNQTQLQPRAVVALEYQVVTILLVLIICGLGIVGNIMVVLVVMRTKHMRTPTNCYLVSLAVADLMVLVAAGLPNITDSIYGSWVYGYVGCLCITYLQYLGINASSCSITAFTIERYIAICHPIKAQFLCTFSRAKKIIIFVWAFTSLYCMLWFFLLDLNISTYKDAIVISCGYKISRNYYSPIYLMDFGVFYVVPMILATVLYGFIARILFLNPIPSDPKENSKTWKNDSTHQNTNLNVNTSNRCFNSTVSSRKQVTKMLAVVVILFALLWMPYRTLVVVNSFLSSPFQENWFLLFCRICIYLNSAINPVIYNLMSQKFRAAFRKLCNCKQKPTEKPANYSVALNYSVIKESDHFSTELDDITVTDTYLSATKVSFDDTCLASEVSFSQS
Chain of Transient receptor potential cation channel subfamily V member 1 (Homo sapiens) (Q8NER1 whole entry, looked up): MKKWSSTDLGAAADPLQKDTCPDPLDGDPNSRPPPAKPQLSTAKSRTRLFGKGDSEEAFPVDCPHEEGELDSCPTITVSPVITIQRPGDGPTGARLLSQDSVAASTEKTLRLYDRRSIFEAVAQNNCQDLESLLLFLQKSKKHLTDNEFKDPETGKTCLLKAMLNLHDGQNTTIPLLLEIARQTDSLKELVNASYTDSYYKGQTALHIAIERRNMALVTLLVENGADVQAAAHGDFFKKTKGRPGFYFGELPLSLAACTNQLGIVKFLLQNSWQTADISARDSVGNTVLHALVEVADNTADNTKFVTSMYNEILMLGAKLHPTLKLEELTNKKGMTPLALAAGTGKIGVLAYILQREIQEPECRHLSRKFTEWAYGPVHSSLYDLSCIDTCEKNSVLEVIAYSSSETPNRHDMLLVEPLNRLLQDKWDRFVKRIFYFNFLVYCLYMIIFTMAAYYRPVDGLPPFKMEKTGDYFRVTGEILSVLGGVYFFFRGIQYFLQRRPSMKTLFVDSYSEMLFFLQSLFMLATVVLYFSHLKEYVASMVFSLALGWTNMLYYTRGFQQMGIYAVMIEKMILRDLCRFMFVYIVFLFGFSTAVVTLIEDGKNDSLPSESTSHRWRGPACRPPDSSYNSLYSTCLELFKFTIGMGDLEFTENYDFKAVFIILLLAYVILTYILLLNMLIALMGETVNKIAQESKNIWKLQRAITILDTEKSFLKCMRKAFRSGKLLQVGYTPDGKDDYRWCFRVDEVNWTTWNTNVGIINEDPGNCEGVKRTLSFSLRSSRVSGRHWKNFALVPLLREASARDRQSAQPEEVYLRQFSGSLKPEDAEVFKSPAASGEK
Chain of Thyrotropin receptor (Homo sapiens) (P16473 whole entry, looked up): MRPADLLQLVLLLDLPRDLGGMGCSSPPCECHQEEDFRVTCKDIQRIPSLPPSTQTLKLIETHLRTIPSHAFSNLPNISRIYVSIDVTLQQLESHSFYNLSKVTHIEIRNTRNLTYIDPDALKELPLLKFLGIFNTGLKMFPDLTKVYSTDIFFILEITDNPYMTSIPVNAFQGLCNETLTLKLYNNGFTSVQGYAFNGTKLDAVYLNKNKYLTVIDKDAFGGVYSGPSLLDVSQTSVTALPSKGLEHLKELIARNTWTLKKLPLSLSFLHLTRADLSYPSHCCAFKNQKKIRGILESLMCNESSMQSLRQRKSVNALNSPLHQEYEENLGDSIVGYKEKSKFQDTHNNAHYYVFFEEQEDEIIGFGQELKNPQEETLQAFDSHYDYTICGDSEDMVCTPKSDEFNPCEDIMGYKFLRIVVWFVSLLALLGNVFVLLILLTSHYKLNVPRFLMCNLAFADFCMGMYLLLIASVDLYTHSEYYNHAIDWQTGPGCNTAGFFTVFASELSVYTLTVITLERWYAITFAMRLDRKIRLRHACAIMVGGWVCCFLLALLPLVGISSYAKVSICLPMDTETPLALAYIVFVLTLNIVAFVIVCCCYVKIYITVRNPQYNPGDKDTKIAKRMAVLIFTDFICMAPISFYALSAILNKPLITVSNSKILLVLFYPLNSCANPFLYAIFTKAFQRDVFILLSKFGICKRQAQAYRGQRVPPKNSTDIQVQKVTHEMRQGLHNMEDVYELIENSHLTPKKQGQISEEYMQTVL
Chain of ATPase family AAA domain-containing protein 5 (Homo sapiens) (Q96QE3 whole entry, looked up, the tested form may be a part): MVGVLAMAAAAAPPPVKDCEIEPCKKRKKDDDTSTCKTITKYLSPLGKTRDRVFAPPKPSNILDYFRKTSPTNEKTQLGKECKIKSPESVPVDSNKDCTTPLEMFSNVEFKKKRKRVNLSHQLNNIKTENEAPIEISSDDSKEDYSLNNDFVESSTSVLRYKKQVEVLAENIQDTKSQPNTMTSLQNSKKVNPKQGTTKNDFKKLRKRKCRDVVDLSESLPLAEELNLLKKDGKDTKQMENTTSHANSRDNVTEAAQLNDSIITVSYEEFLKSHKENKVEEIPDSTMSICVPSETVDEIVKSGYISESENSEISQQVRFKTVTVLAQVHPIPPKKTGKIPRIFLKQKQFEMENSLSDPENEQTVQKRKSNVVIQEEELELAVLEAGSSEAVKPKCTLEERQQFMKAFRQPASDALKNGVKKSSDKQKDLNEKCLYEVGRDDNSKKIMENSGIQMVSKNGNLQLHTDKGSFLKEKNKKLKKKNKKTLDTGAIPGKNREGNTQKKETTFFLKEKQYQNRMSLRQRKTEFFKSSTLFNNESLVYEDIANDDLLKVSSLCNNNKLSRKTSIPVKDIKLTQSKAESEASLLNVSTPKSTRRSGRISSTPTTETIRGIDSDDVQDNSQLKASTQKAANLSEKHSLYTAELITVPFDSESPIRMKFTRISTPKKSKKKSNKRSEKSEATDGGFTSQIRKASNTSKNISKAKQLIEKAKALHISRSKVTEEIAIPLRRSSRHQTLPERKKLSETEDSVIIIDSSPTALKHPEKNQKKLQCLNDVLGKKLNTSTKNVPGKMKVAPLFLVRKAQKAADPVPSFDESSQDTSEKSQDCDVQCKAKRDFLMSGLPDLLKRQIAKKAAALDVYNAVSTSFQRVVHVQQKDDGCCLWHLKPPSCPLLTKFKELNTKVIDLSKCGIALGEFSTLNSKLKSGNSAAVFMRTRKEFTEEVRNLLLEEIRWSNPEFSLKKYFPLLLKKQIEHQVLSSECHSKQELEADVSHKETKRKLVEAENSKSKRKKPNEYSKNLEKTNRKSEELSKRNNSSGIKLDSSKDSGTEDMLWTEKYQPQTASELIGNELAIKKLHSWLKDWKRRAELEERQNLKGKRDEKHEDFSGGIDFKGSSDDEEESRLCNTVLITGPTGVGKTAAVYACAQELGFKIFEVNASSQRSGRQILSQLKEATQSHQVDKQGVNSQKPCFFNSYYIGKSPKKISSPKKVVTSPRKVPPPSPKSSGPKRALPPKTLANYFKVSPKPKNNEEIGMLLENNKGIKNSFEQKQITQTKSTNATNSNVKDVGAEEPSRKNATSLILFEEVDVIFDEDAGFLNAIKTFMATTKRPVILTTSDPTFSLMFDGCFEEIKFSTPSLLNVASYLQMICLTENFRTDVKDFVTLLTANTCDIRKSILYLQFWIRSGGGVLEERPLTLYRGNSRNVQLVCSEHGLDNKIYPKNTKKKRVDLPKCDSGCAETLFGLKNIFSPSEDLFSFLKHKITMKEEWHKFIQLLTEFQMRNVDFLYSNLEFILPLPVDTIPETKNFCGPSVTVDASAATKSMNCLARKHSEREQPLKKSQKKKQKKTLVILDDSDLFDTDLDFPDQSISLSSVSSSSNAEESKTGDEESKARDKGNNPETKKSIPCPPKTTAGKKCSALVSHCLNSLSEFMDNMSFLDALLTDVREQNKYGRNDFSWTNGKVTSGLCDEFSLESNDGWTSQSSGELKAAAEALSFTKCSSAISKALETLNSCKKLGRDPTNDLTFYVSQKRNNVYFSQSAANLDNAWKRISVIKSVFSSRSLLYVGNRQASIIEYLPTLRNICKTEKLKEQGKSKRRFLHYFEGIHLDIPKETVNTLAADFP
Chain of D(1A) dopamine receptor (Homo sapiens) (P21728 whole entry, looked up): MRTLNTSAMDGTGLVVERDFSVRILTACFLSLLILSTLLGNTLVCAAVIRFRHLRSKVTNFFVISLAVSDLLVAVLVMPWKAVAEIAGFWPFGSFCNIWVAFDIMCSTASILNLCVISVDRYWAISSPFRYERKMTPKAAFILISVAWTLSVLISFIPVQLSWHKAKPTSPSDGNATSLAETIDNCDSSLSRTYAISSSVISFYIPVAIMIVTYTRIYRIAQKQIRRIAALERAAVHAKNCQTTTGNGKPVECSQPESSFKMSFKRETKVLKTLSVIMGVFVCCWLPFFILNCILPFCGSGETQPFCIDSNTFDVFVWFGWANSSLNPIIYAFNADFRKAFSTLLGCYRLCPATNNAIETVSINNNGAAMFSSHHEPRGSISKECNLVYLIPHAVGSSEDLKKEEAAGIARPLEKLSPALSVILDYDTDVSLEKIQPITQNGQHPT
Chain of Chromobox protein homolog 1 (Homo sapiens) (P83916 whole entry, looked up): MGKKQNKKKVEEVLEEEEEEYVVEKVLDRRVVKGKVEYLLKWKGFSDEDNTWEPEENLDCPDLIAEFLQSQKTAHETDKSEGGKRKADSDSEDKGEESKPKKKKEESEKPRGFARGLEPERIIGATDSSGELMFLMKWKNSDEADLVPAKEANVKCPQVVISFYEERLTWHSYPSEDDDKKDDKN
Chain of Thioredoxin reductase 1, cytoplasmic (Rattus norvegicus) (O89049 whole entry, looked up): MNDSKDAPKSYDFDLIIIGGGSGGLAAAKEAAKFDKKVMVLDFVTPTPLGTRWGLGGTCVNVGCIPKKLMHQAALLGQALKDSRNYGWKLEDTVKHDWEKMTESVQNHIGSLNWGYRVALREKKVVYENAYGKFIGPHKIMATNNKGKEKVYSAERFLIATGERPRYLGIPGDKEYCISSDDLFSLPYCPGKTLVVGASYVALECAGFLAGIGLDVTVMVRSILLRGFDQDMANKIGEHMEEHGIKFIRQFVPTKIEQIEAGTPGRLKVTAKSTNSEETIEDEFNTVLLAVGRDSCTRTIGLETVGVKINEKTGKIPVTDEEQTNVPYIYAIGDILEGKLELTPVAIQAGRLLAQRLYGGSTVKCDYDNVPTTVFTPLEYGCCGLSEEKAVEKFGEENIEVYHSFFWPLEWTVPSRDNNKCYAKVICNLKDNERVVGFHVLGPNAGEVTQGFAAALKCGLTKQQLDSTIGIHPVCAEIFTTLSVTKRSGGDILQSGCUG

SMILES	outcome [1]	Potency [2]	Potency [3]	outcome [4]	outcome [5]	outcome [6]	Potency [7]	Potency [8]	Potency [9]	Potency [10]	activation [11]	Potency [12]	viability change [12]	outcome [13]	outcome [14]	Potency [15]	Potency [16]	Potency [17]
CC(N)Cc1c[nH]c2ccc(O)cc12 (stereo not drawn)	inactive	inactive	inactive	inactive	inactive	inactive	inactive	inactive	inactive	inactive	1.38% (inactive)	inactive	-2.01%	inactive	inactive	inactive	–	–
Clc1ccc(N2CC3CCC(C2)N3)nn1	inactive	inactive	inactive	inactive	inactive	inactive	inactive	inactive	inactive	inactive	1.19% (inactive)	inactive	4.91%	inactive	inactive	inactive	inactive	inactive
O=[N+]([O-])c1ccc2nc(N3CCNCC3)ccc2c1	inactive	inactive	inactive	inactive	inactive	inactive	inactive	–	–	–	–	–	–	inactive	–	inactive	–	–
NCCc1c[nH]c2ccc(C(N)=O)cc12	inactive	inactive	inactive	inactive	inactive	inactive	inactive	–	inactive	inactive	1.5% (inactive)	inactive	4.69%	inactive	inactive	inactive	inactive	inactive
CC(N)c1cccc(Cl)c1Cl (stereo not drawn)	inactive	inactive	–	inactive	inactive	inactive	inactive	–	inactive	inactive	-0.188% (inactive)	inactive	5.17%	inactive	inactive	inactive	inactive	inactive
C=CCN1CC[C@]23c4c5ccc(O)c4O[C@@H]2/C(=N/N=C2\CC[C@@]4(O)C6Cc7ccc(O)c8c7[C@@]4(CCN6CC=C)[C@@H]2O8)CC[C@@]3(O)C1C5	inactive	11.9 µM (active)	inactive	inactive	inactive	inactive	inactive	inactive	inactive	–	–	inactive	-1.45%	inactive	–	inactive	–	inactive
C=CCN1CCc2cccc3c2[C@H]1Cc1ccc(O)c(O)c1-3	inactive	5.97 µM (active)	–	inactive	–	–	0.794 µM (active)	inactive	inactive	–	–	inactive	1.3%	inactive	–	–	44.7 µM (active)	0.398 µM (active)
NC(N)=Nc1ccc2[nH]c3c(c2c1)C[C@@]1(O)[C@H]2Cc4ccc(O)c5c4[C@@]1(CCN2CC1CC1)[C@H]3O5	inactive	26.7 µM (active)	31.6 µM (active) and 2.12 µM (active)	inactive	inactive	inactive	inactive	–	inactive	–	–	inactive	4.74%	inactive	–	inactive	28.2 µM (active)	inactive
C[C@@H]1O[C@H](C[N+](C)(C)C)CS1	inactive	inactive	inactive	inactive	inactive	inactive	inactive	–	inactive	–	11.2% (inactive)	–	–	inactive	–	inactive	inactive	inactive
